Measured values published in PubChem BioAssay (NCATS).
Where “and” joins values, the source holds several entries; their conditions need not be identical. Equal values may be shown once. Records with an inconclusive call do not appear. Where a call stands in place of a potency, no number is given. Values without a mark were called inactive. Calls of active or inactive are those of the source. The call rests on the fitted dose curve; in most records, active means well fitted inhibition curve with a large enough effect; inconclusive means small, poorly fitted or top-dose-only effect; inactive means flat fitted curve, though single readings scatter.

How the values were obtained:
[1] = system: HEK293; assay: Cytotoxic Profiling of Annotated Libraries Using Quantitative High-Throughput Screening (AID 1296008); conditions: Five cell lines viability, CellTiter-Glo ATP luminescence, 48-72 h; max response: stronger effect = lower value
How it was run: (§1)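 Cells exposed to compounds for 48 or 72 hr at 37 degrees Celsius. Viability read as ATP-coupled luminescence with CellTiter-Glo after 10 min at room temperature.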

[2] = system: HaCat; assay: as above; conditions: Five cell lines viability, CellTiter-Glo ATP luminescence, 48-72 h; max response: stronger effect = lower value
How it was run: as §1

[3] = system: KB-3-1; assay: as above; conditions: Five cell lines viability, CellTiter-Glo ATP luminescence, 48-72 h; max response: stronger effect = lower value
How it was run: as §1

[4] = system: NIH3T3; assay: as above; conditions: Five cell lines viability, CellTiter-Glo ATP luminescence, 48-72 h; max response: stronger effect = lower value
How it was run: as §1

[5] = system: HACAT; assay: qHTS assay to identify novel small-molecules to repurpose for Merkel cell carcinoma treatment (AID 1296009); conditions: MCC and control cell lines, CellTiter-Glo viability, 72 h; at 44.8 µM (top of the series) unless noted
How it was run: (§2)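 CellTiter-Glo luminescence after 72 hr compound exposure at 37 degree celsius gave cell viability. Libraries NPC and MIPE were run as 8- and 11-point dose responses; RLUs normalized to DMSO (negative) and no-cell (cytotoxicity) controls.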

[6] = system: MCC-13; assay: as above; conditions: MCC and control cell lines, CellTiter-Glo viability, 72 h; series mostly up to 46 µM
How it was run: as §2

[7] = system: MCC-26; assay: as above; conditions: MCC and control cell lines, CellTiter-Glo viability, 72 h; series mostly up to 46 µM
How it was run: as §2

[8] = system: MKL-1; assay: as above; conditions: MCC and control cell lines, CellTiter-Glo viability, 72 h; series mostly up to 46 µM
How it was run: as §2

[9] = system: MKL-2; assay: as above; conditions: MCC and control cell lines, CellTiter-Glo viability, 72 h; series mostly up to 46 µM
How it was run: as §2

[10] = system: HEK293T; assay: as above; conditions: MCC and control cell lines, CellTiter-Glo viability, 72 h; at 44.8 µM (top of the series) unless noted
How it was run: as §2
Further: nearly all actives have a fitted effect of over 60% in size.
Potency means the concentration at half of the fitted maximal effect.

| Structure (SMILES) | max response [1] [%] | outcome [2] | max response [3] | max response [4] [%] | outcome [5] | Potency [6] | Potency [7] | Potency [8] | Potency [9] | outcome [4] | outcome [3] | outcome [1] | outcome [10] | max response [2] [%] | Potency [1] |
| --- | --- | --- | --- | --- | --- | --- | --- | --- | --- | --- | --- | --- | --- | --- | --- |
| O=C(O)[C@@H](O)[C@H](O)[C@H](O)[C@@H](O)C(=O)O | 3.38 | inactive | -10.9% | -2.02 | inactive | inactive | inactive | inactive | inactive | – | – | – | – | – | – |
| O=C(OCC1(COC(=O)c2cccnc2)CCCC(COC(=O)c2cccnc2)(COC(=O)c2cccnc2)C1O)c1cccnc1 | -9.95 | inactive | 8.89% | -1.33 | inactive | inactive | inactive | inactive | inactive | – | – | – | – | – | – |
| Cc1nc([N+](=O)[O-])cn1-c1ccc([N+](=O)[O-])cc1 | 0.842 | inactive | 5.55% | – | inactive | inactive | inactive | inactive | inactive | inactive | – | – | – | – | – |
| CN(C(=O)C(Cl)Cl)c1ccc(OC(=O)c2ccco2)cc1 | -3.53 | inactive | -7.7% | 1.4 | inactive | inactive | inactive | inactive | inactive | – | – | – | – | – | – |
| CC(C(=O)O)c1ccc(/C=C2\CCCCC2=O)cc1 (stereo not drawn) | -12.2 | inactive | – | 3.05 | inactive | inactive | inactive | inactive | inactive | – | inactive | – | – | – | – |
| COc1ccccc1N1CCN(CCN2C(=O)CC3(CCCC3)CC2=O)CC1 | – | inactive | 1.39% | – | inactive | – | – | – | – | inactive | – | inactive | inactive | – | – |
| N[C@@H](Cn1ccc(=O)c(O)c1)C(=O)O | -0.669 | inactive | 7.53% | 0.301 | inactive [at 4.96 µM] | – | – | – | – | – | – | – | – | – | – |
| O=C(CCCCCCCCC#CI)Oc1ccccc1 | – | inactive | – | 0.745 | inactive | inactive | inactive | 13.3 µM (active) | 9.44 µM (active) | – | inactive | inactive | inactive | – | – |
| CN1CCC(=C2c3ccccc3CCc3cccnc32)CC1 | 2.67 | inactive | -10.8% | – | inactive | inactive | inactive | inactive | inactive | inactive | – | – | – | – | – |
| O=C(O)c1[nH]n(-c2ccc(S(=O)(=O)O)cc2)c(=O)c1N=Nc1ccc(S(=O)(=O)O)cc1 | 1.51 | inactive | 3.04% | -0.37 | inactive | inactive | inactive | inactive | inactive | – | – | – | – | – | – |
| Cc1ccc(O)cc1 | 0.45 | inactive | -1.63% and -10.4% | 0.99 | inactive | inactive | – | inactive | inactive | – | – | – | – | – | – |
| CCCCCC[C@@H](CCC)C(=O)O | – | inactive | -12.3% | – | inactive | inactive | inactive | inactive | inactive | inactive | – | inactive | inactive | – | – |
| CCOC(=O)NNc1nncc2ccccc12 | -5.42 | inactive | -9.29% | 3.89 | inactive | inactive | inactive | inactive | inactive | – | – | – | – | – | – |
| COC(=O)C1=CO[C@@H](O)[C@@H]2C(CO)=CC[C@H]12 | -25.4 | – | -12.1% | -14.6 | – | – | – | – | – | – | – | – | – | -1.37 | – |
| Oc1ccc(CCNCCCCCCNCCc2ccccc2)cc1O | – | inactive | -20.6% | -5.45 | inactive | inactive | inactive | 2.11 µM (active) | 0.596 µM (active) | – | – | – | – | – | 23.7 µM (active) |
| COc1cc(C(=O)NC2CCCNC2)cc(OC)c1OC (stereo not drawn) | -8.29 | inactive | -17.2% | 4.73 | inactive | inactive | inactive | inactive | inactive | – | – | – | – | – | – |
| CCCC(=O)O[C@]1(C(=O)COC(=O)CC)CC[C@H]2[C@@H]3CCC4=CC(=O)CC[C@]4(C)[C@H]3[C@@H](O)C[C@@]21C | 3.26 | inactive | -1.68% | 1.36 | inactive [at 17.4 µM] | inactive | – | inactive | inactive | – | – | – | – | – | – |
| CCC(C(=O)NC(=O)NC(C)=O)c1ccccc1 (stereo not drawn) | -0.744 | inactive | 0.82% | -7.72 | inactive | inactive | inactive | inactive | inactive | – | – | – | – | – | – |
| C[N+]1(C)CCC(OC(=O)C(O)(c2ccccc2)C2CCCC2)C1 (stereo not drawn) | -9.88 | inactive | -6.32% and -2.46% | -0.313 | inactive | inactive | – | inactive | inactive | – | – | – | – | – | – |
